In PubChem BioAssay AID652162 (Broad Institute, 2013) one finds inhibition data, which are given here for 44 compounds.

A word on the inhibition: it is the change of the read-out against control, counted positive when it falls.

Among all 350,000 compounds or so, about 840 (0.24%) were called active. Many of the other results were omitted from the sample, so actives are more common in it than they were. A number with no mark means an inactive call. Cut-off read from the data, not from the text of the source: active = inhibition above about 10%; inactive = the rest.

The target of the experiment is Toxin B (Clostridioides difficile) (UniProt P18177). The experiment can be described thus: TcdB glycohydrolase inhibitors, primary screen, biochemical, single point, plate reader (AID 652162). The conditions noted are these: TcdB glycohydrolase enzymatic assay, at 9.99 µM, active compounds read high.
Sequence of Toxin B (Clostridioides difficile) (P18177 whole entry, looked up): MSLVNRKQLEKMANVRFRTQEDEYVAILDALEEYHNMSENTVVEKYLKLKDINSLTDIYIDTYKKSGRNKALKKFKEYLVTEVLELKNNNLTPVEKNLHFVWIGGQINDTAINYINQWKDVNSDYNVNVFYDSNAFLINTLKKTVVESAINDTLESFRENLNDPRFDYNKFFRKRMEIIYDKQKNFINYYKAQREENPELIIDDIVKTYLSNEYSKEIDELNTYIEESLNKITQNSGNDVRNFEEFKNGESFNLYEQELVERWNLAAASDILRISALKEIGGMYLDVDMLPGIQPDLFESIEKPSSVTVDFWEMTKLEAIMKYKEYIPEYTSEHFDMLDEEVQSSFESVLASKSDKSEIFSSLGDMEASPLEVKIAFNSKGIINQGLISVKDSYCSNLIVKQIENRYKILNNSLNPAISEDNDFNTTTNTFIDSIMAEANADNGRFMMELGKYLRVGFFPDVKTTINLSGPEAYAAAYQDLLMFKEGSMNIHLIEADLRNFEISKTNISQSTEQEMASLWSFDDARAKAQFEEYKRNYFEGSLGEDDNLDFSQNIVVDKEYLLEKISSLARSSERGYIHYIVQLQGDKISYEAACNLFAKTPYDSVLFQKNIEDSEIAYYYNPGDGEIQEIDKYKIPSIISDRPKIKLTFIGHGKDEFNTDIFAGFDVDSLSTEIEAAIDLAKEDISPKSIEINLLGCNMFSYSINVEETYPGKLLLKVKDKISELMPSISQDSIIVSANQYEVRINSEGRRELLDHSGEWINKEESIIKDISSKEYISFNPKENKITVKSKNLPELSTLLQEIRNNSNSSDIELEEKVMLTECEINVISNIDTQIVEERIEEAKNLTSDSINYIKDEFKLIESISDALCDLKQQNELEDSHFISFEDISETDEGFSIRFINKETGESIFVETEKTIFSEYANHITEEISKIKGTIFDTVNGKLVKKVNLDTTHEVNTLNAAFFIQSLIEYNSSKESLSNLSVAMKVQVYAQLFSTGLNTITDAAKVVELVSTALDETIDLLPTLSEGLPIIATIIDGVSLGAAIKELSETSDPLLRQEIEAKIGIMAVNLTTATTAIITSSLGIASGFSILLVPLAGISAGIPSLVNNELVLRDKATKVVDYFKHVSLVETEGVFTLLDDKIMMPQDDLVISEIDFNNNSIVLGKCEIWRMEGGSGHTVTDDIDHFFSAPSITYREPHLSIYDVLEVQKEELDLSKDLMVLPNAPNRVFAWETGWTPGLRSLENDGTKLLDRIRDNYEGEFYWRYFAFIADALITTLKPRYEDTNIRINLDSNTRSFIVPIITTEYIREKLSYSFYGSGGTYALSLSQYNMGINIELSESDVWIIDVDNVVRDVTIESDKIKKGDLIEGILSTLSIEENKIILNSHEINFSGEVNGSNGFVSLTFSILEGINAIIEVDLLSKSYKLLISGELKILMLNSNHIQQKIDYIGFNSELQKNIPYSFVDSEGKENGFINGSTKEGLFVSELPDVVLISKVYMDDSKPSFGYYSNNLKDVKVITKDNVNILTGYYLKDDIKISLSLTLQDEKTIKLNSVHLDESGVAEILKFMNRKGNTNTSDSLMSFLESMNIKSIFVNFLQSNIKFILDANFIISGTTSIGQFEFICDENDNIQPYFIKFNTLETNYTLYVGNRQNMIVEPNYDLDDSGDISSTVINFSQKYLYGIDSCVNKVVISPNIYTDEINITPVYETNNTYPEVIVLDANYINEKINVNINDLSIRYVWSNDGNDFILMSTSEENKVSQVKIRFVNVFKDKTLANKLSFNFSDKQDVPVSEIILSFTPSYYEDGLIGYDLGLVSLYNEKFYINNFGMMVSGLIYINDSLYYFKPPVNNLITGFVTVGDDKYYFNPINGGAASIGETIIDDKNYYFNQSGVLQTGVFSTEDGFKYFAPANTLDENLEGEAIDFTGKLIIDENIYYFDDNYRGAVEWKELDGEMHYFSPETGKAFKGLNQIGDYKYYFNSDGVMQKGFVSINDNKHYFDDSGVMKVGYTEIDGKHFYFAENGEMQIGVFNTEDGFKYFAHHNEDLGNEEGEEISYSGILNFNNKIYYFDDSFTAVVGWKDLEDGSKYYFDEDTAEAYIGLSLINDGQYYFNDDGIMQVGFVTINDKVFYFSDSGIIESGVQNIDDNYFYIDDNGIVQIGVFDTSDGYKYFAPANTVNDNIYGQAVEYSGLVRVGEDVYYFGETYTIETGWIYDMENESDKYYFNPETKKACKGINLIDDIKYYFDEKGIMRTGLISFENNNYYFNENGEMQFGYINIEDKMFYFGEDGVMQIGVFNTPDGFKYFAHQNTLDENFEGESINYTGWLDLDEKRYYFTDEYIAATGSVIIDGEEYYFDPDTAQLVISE
For the compound `O=C(C[C@@H]1CC[C@@H]2[C@H](COC[C@H](O)CN2CC2CCOCC2)O1)NCC1CCCCC1`, the inhibition is 0.565%.
Turning to `CO[C@@H]1CN(C)C(=O)c2cc(NC(C)=O)ccc2OC[C@H](C)N(Cc2ccccn2)C[C@H]1C`, the inhibition was 0.576%.
In the case of `COC(=O)CN1C(C)=Nc2ccc(Br)cc2C1c1ccccc1` (centres undefined) it was 55.6% (active); in that of `COc1ccc(NC(=O)N[C@H]2CC[C@@H](CCNC(=O)c3cc(Cl)cc(Cl)c3)O[C@H]2CO)cc1`, -0.154%.
Regarding `COc1ccc(NC(=O)N(C)C[C@H]2Oc3c(NC(=O)C4CC4)cccc3C(=O)N([C@@H](C)CO)C[C@@H]2C)cc1`, the inhibition is -0.546%.
Then `COCCN(Cc1nc(-c2ccc(C(F)(F)F)cc2)no1)C(C)C`, with 1.49%; and `Oc1ccc(-c2[nH]ncc2-c2nc3ccccc3s2)c(O)c1`, with -1.73%; and `O=C(C[C@H]1C[C@@H]2c3cc(NC(=O)c4ccc5c(c4)OCO5)ccc3O[C@@H]2[C@@H](CO)O1)NCc1cccnc1`, with -0.896%.
As to `C/C=C/c1ccc2c(c1)O[C@H](CN(C)Cc1cccc(F)c1)[C@H](C)CN([C@H](C)CO)S2(=O)=O`, the inhibition is 0.906%.
Then `C[C@H](O)C#Cc1ccc([C@@H]2[C@@H](CO)N3CCCCN(C(=O)c4ccncc4)C[C@@H]23)cc1`, with 0.304%; and `O=C(Cc1ccccc1)N1C[C@@H]2[C@H](c3ccccc31)[C@@H](CO)N2C(=O)Nc1ccc(F)cc1`, with 1.65%.
Then `Cc1noc(C)c1NC(=O)N(C)C[C@@H]1OCCCC[C@H](C)Oc2ccc(NC(=O)NC3CCCCC3)cc2C(=O)N([C@H](C)CO)C[C@H]1C`, with 1.84%.
Then `CC(C)NC(=O)Nc1ccc2c(c1)C(=O)N([C@H](C)CO)C[C@H](C)[C@@H](CN(C)C)OCCCC[C@H](C)O2`, with 0.315%; and `O=C(c1ccc(N2CCOCC2)c([N+](=O)[O-])c1)N1CCN(c2ccccc2F)CC1`, with 10.3% (active); and `COc1ccc2c3c([nH]c2c1)[C@@H](CO)N(C(=O)CC1CC1)CC31CCN(Cc2cccnc2)CC1`, with 0.524%.
As to `C=CCC1=C/C(=C\c2c(N)n3nc(CC(=O)N4CCOCC4)sc3nc2=O)C=C(OC)C1=O`, the inhibition was -3.86%.
In the case of `C[C@@H]1CCCCO[C@@H](CN(C)C(=O)NC2CCCCC2)[C@@H](C)CN([C@@H](C)CO)C(=O)c2cc(NC(=O)C3CCCCC3)ccc2O1` it was 0.287%.
Then `COC(=O)C1=C[C@@H](C(=O)OC)[C@@H]2C3=C(C(=O)[C@]2(C)NC(=O)c2ccccc2)[C@H](C)n2c(=O)n(C)c(=O)n2[C@@H]3C1`, with 11.2% (active); and `CCNC(=O)C[C@H]1CC[C@@H]2[C@H](COC[C@H](O)CN2C(=O)Nc2c(C)noc2C)O1`, with -1.03%.
In the case of `O=C(C[C@@H]1C[C@@H]2c3cc(NC(=O)c4ccc5c(c4)OCO5)ccc3O[C@@H]2[C@@H](CO)O1)NCc1ccc(Cl)cc1` it was 1.53%; in that of `O=C(C[C@@H]1C[C@@H]2c3cc(NC(=O)C4CCOCC4)ccc3O[C@@H]2[C@H](CO)O1)NCc1ccncc1`, 0.039%; in that of `Cc1ccccc1-n1c(SCC(=O)Nc2cccc3ccccc23)nc(O)cc1=O`, 1.39%.
`CCC(=O)N(C)C[C@@H]1Oc2ncc(C#Cc3cccnc3)cc2C(=O)N([C@@H](C)CO)C[C@@H]1C`: the inhibition was 0.973%.
Then `C[C@@H]1CCCCO[C@@H](CN(C)C(=O)NC2CCCCC2)[C@@H](C)CN([C@H](C)CO)C(=O)c2cc(NC(=O)CCCCCC(=O)Nc3ccccc3N)ccc2O1`, with 0.319%; and `COc1cc(/C=C2\C(=N)N3N=C(CC(=O)N4CCOCC4)SC3=NC2=O)cc(OC)c1OC`, with 0.211%.
Then `COCC(=O)Nc1ccc2c(c1)C(=O)N(C)[C@@H]1CC[C@H](CC(=O)NCCc3ccccc3)O[C@@H]1CO2`, with -0.476%.
Then `O=C(C[C@@H]1C[C@@H]2c3cc(NC(=O)Nc4ccc(F)cc4)ccc3O[C@@H]2[C@H](CO)O1)NCC(F)(F)F`, with 0.33%; and `C[C@H]1CN([C@@H](C)CO)C(=O)c2cc(C#Cc3ccccc3F)cnc2O[C@@H]1CN(C)C(=O)C1CC1`, with -2.35%.
For `C[C@@H]1CCCCO[C@H](CN(C)C(=O)Nc2cccc3ccccc23)[C@H](C)CN([C@@H](C)CO)C(=O)c2cc(NC(=O)CCCN(C)C)ccc2O1`, the inhibition was -0.333%.
In the case of `COCCNC(=O)[C@@H]1[C@@H](CO)[C@@H]2Cn3c(ccc(-c4ccccc4F)c3=O)[C@@H]2N1C(=O)C1CC1` it was -1.01%; in that of `C[C@@H]1CN([C@H](C)CO)C(=O)c2cc(NS(C)(=O)=O)ccc2O[C@@H]1CN(C)S(C)(=O)=O`, 0.537%.
In the case of `CNC[C@H]1OCCCC[C@H](C)Oc2ccc(NS(=O)(=O)c3ccc(Cl)cc3)cc2C(=O)N([C@@H](C)CO)C[C@@H]1C` it was 0.862%; in that of `O=C(CN1CCSCC1)N/N=C/c1ccc(Cl)cc1`, 1.98%; in that of `CO[C@H]1CN(C)C(=O)c2cc(NC(=O)c3cc(C)on3)ccc2OC[C@@H](C)N(C(C)=O)C[C@H]1C`, -0.186%.
In the case of `COC(=O)Cc1nnn2c1[C@H](C)[C@@H](OC)c1cc(Br)ccc1-2` it was 0.213%; in that of `C[C@@H]1CN([C@H](C)CO)C(=O)CCCn2cc(nn2)CO[C@@H]1CN(C)C(=O)Nc1ccc(-c2cccs2)cc1`, -8.3%; in that of `CCC(CC)C(=O)N1CC(=O)Nc2ccc(Br)cc2C1c1ccccc1` (centres undefined), 3.15%.
For the compound `COc1ccc(C(C)NC(=O)C23CC4CC(CC(C4)C2)C3)cc1` (centres undefined), the inhibition is 0.441%.
In the case of `O=c1[nH]c(CN2CCOCC2)nc2cc(Cl)ccc12` it was 11.3% (active); in that of `Cc1noc(C)c1S(=O)(=O)Nc1ccc2c(c1)CC(=O)N([C@@H](C)CO)C[C@@H](C)[C@H](CN(C)S(=O)(=O)c1cccs1)O2`, 1.18%; in that of `N#Cc1ccc(OCC(=O)NC(=O)NC2CCS(=O)(=O)C2)cc1` (centres undefined), -2.43%.
In the case of `COc1ccccc1CNC(=O)C[C@@H]1CC[C@H]2[C@@H](COc3ccc(NS(=O)(=O)c4ccc(C)cc4)cc3C(=O)N2C)O1` it was 0.867%.
In the case of `COc1ccc(NC(=O)N(C)C[C@@H]2Oc3c(NC(=O)c4ccc(-c5nccs5)cc4)cccc3C(=O)N([C@H](C)CO)C[C@@H]2C)cc1` it was 0.889%; in that of `CCOC(=O)C1=CC[C@@H](c2ccncc2)N(S(=O)(=O)c2ccc(C)cc2)C1`, 3.35%.
